# Experimental data published in PubChem BioAssay.
# Activity calls are given as the source filed them.
# Key:
# [1] = binders of probe aFSTL3 on microarray, primary screen, stem cell growth factor project, biochemical, small-molecule microarray, fluorescence 635/667 (AID 1064); conditions: higher = more signal;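 also: measures binding of the biotinylated anti-FSTL3 antibody to printed compounds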
# [2] = binders from COS7 lysate, DM2A8 probe, primary screen, torsin A project, cell lysate, small-molecule microarray, fluorescence 635/667 (AID 1065); conditions: higher = more signal, COS7 lysate expressing mutant human TOR1A
# [3] = binders of probe aFGF2 on microarray, primary screen, stem cell growth factor project, biochemical, small-molecule microarray, fluorescence 635/667 (AID 1067); conditions: higher = more signal;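 also: measures binding of biotinylated aFGF2 protein to printed compounds on slides; z-score merges feature fluorescence and signal-to-noise across triplicate slides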
# [4] = binders of probe aFGF10 on microarray, primary screen, stem cell growth factor project, biochemical, small-molecule microarray, fluorescence 635/667 (AID 1071); conditions: higher = more signal;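 also: score merges 667 nm spot intensity and signal to noise from triplicate slides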
# [5] = molecular target: Neurogenic locus notch homolog protein 2 (Homo sapiens) (UniProt Q04721); test: Notch2 binders on small-molecule microarrays, primary screen, biochemical, small-molecule microarray, 635 nm fluorescence, stem cell growth factors (AID 1073); conditions: Notch2 binding, higher = more signal
# [6] = molecular target: Pro-neuregulin-1, membrane-bound isoform (Homo sapiens) (UniProt Q02297); test: NRG1 binders on small-molecule microarrays, primary screen, psychiatric disease protein project, biochemical, small-molecule microarray, fluorescence 635/667 (AID 1075); conditions: NRG1 binding, 635 nm fluorescence, higher = more signal;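 also: score combines 667 nm spot fluorescence with signal to noise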
# [7] = test system: Neuregulin-1 EGF-like domain; test: binders of neuregulin-1 EGF-like domain, primary screen, biochemical, small-molecule microarray, 635 nm fluorescence (AID 1081); conditions: small-molecule microarray binding, higher = more signal;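 also: binding of the protein to compounds printed on small-molecule microarray slides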
# [8] = FRG1 promoter luciferase signal modulators, primary screen, FRG1 inhibition for FSHD, cell-based, C2C12 myotubes, firefly/Renilla luciferase, luminescence (AID 1084); conditions: higher = more signal, called active from +8 up or from −8 down
# [9] = binders of probe aFST on microarray, primary screen, stem cell growth factor project, biochemical, small-molecule microarray, fluorescence 635/667 (AID 1086); conditions: higher = more signal;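 also: score merges 667 nm fluorescence with signal-to-noise of each printed compound spot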
# [10] = binders of probe aHhip on microarray, primary screen, stem cell growth factor project, biochemical, small-molecule microarray, fluorescence 635/667 (AID 1087); conditions: higher = more signal;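 also: score merges spot fluorescence at 667nm with spot signal to noise ratio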
# Chain of Pro-neuregulin-1, membrane-bound isoform (Homo sapiens) (Q02297 whole entry, looked up, the tested form may be a part, canonical isoform): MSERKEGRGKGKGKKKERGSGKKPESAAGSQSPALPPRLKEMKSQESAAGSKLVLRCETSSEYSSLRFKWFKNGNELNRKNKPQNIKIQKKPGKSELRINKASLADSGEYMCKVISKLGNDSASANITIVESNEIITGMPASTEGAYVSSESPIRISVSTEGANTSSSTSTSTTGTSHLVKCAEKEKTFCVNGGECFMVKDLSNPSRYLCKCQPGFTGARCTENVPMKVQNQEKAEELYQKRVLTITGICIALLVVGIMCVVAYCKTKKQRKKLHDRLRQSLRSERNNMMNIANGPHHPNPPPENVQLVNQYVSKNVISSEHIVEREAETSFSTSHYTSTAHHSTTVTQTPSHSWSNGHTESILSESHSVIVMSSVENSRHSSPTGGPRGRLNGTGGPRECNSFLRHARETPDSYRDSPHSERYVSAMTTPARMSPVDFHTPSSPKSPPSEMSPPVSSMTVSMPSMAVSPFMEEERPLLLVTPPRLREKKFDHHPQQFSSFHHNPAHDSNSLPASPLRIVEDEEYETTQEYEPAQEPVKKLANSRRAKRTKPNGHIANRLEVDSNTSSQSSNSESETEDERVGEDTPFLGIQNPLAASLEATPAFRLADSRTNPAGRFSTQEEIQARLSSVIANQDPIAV
# Chain of Neurogenic locus notch homolog protein 2 (Homo sapiens) (Q04721 whole entry, looked up, canonical isoform): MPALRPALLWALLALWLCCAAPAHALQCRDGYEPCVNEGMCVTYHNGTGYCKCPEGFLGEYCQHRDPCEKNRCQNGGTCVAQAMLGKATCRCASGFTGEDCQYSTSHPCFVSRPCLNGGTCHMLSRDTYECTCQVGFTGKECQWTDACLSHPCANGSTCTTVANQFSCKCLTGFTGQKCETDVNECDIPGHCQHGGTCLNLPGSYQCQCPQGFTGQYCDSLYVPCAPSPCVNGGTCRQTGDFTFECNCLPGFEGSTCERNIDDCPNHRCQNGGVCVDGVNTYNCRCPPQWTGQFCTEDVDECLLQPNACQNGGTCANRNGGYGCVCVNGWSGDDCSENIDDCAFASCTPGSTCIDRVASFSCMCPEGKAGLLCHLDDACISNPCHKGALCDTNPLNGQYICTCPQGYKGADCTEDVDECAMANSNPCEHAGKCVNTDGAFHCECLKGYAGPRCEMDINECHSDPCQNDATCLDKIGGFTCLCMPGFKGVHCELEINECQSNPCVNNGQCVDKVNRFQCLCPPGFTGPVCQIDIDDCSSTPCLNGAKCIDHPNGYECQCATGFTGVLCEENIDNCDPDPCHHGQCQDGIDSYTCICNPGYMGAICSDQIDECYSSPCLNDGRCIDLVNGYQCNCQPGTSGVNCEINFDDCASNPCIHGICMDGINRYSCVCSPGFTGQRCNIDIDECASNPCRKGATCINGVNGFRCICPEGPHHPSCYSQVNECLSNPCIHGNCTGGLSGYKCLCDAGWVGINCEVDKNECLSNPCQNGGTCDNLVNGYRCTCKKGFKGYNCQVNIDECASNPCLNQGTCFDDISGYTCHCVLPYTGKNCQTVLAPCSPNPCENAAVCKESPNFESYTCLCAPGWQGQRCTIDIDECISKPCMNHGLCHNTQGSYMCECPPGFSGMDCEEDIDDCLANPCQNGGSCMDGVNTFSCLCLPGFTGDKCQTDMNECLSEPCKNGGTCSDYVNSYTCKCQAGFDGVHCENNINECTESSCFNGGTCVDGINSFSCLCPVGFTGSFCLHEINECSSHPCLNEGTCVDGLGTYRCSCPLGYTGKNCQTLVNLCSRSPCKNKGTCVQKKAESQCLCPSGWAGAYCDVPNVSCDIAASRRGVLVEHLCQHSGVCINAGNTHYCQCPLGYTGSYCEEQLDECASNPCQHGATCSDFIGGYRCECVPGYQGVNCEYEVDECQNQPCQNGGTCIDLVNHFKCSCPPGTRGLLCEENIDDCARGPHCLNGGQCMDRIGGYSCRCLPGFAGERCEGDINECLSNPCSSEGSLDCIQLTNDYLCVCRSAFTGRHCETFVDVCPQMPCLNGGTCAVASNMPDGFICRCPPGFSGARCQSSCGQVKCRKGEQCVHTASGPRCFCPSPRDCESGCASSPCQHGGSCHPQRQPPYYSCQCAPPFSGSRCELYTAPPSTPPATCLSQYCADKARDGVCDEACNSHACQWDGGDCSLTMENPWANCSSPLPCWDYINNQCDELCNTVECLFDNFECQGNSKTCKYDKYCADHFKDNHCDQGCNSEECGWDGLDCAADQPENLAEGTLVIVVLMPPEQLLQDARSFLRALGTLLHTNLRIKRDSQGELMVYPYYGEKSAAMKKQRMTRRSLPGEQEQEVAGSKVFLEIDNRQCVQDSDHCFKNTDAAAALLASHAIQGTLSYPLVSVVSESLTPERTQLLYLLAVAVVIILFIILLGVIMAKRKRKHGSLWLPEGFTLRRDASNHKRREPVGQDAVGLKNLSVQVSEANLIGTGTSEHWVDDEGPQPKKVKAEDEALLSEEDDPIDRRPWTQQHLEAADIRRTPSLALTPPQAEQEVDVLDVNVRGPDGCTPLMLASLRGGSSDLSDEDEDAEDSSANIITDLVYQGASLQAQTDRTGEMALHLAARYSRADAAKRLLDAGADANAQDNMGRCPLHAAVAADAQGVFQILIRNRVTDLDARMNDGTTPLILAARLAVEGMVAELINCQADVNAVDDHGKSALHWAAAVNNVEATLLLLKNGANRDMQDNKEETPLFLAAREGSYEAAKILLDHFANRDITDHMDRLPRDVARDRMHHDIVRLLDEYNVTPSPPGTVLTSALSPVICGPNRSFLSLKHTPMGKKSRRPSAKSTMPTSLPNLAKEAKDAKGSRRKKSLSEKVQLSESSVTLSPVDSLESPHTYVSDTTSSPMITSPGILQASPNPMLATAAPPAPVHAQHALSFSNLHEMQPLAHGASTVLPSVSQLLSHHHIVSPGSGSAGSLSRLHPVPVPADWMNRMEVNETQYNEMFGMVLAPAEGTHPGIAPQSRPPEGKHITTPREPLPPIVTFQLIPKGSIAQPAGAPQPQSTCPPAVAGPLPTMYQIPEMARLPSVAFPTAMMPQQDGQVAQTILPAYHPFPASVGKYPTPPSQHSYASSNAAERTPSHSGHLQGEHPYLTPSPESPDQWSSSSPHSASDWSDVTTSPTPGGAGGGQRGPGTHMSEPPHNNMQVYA
Compound,composite z-score [1],composite z-score [2],composite z-score [3],composite z-score [4],composite z-score [5],composite z-score [6],composite z-score [7],z-score [8],composite z-score [9],composite z-score [10]
CCOC(=O)C[C@H]1[C@H](OC(=O)c2ccccc2-c2ccccc2)[C@@H](NC(=O)c2ccc3ccccc3n2)c2cc(OCCCO)ccc2N1C(=O)Cc1ccc(OC)cc1,0.139,0.394,-0.0715,0.158,0.383,0.336,0.028,0.63 (inactive),0.311,-0.142
NCCCCCNC(=O)[C@H]1C[C@H]2C(=O)N3CCC[C@H]3C(=O)N2[C@H]1c1cccc(OCCO)c1,1.46,0.161,-0.0448,0.179,-0.0052,1.52,1.43,1.91 (inactive),0.534,0.0873
C=CCC(OC(C)=O)[C@@H]1[C@@H](N(Cc2cccc3ccccc23)C(=O)Cc2ccc(OC)cc2)c2cc(OCCCO)ccc2N1C(=O)c1ccc(-c2ccccc2)cc1 (stereo not given in full),0.112,0.0969,-0.112,-0.153,-0.0051,0.497,-0.359,-1.39 (inactive),0.428,-0.201
CCCCC(CC)C(O)C1C=CC2C(=O)N(c3ccccc3)C(=O)C2N1Nc1ccc(C#N)cc1 (stereo not given),0.883,0.468,0.332,1,1.59,0.893,1.31,-0.257 (inactive),1.66,-0.183
C=CCOC(=O)[C@@H]1[C@H]2C(=O)O[C@H](c3ccccc3)[C@H](c3ccccc3)N2[C@H](c2ccc(OCCOC(=O)[C@@H]3C[C@@H]4C(=O)N[C@@H](CCCC[N+](C)(C)C)C(=O)N4[C@@H]3c3ccc(O)cc3)cc2)[C@@]12C(=O)Nc1ccc(I)cc12,-0.106,0.956,-0.0005,0.884,0.617,1.2,1.38,3.51 (inactive),-0.0446,-0.16
CC(C)C(CO)N1C(=O)[C@@H]2C3C(=O)OCCC/C=C\[C@H]3OC23C=CCN(c2ccc4ccccc4c2)C(=O)[C@@H]13 (stereo not given in full),-0.08,-0.623,-0.076,-0.12,-1,0.99,1.48,0.759 (inactive),-0.412,0.176
CCOC(=O)C[C@H]1[C@H](OC(=O)Cc2ccc3c(c2)OCO3)[C@@H](NC(=O)C2CCCCC2)c2cc(OCCCO)ccc2N1C(=O)c1ccccc1,0.0113,-0.155,-0.112,0.117,0.0925,-0.127,0.65,-1.14 (inactive),-0.0611,-0.0994
O=C(O)[C@@H]1C[C@@H]2C(=O)N3CCC[C@H]3C(=O)N2[C@@H]1c1ccc(O)cc1,1.18,0.607,-0.0058,0.0314,0.0995,0.956,1,7.28 (inactive),0.387,0.35
[N-]=[N+]=Nc1ccccc1C[C@@]1(C(=O)NCCN2CCOCC2)N=C(c2ccc(OCCCO)cc2)O[C@@H]1c1ccccc1N=[N+]=[N-],0.59,0.639,-0.167,1.28,1.04,1.69,1.29,-2.04 (inactive),0.98,0.122
CC1CC/C=C\[C@H]2OC34C=CCN(C(C)C)C(=O)[C@H]3N(CCO)C(=O)[C@@H]4C2C(=O)O1 (stereo not given in full),0.689,0.987,-0.159,-0.228,-1.19,1.08,1.23,0.0746 (inactive),-0.662,-0.134
COc1ccc([Si](C)(C)[C@H]2[C@H](CC(=O)N(CCO)Cc3ccccc3)O[C@@]3(C(=O)N(C)c4c(Br)cc(C)cc43)[C@@H]2C)cc1,0.145,0.671,-0.0861,0.208,-0.0381,0.435,1.22,-2.73 (inactive),0.152,0.107
COc1ccc([Si](C)(C)[C@@H]2[C@@H](CCO)O[C@]3(C(=O)N(Cc4ccccc4)c4ccc(N5C(=O)c6cccc7cccc5c67)cc43)[C@H]2C)cc1,0.107,-0.908,-0.0729,-0.086,-0.0923,0.367,0.609,0.0135 (inactive),-0.175,-0.271
COCCCNC(=O)[C@@H]1c2ccccc2C(=O)N(C(C)C)[C@H]1c1ccc(CO)cc1,0.312,0.355,-0.051,-0.373,0.0446,0.576,0.763,-0.215 (inactive),0.0241,-0.249
CCCNC(=O)[C@@H]1c2ccccc2C(=O)N(Cc2ccc(OC(F)(F)F)cc2)[C@H]1c1ccc(CO)cc1,0.193,-0.392,0.0295,0.0505,0.634,0.33,1.24,-1.88 (inactive),0.0347,-0.0237
COCCCNC(=O)[C@@]1(CCC(=O)OC(C)(C)C)N=C(c2ccc(OCCCO)cc2)O[C@H]1c1ccccc1N=[N+]=[N-],0.913,1.5,0.0999,1.14,1.41,1.9,1.4,2.62 (inactive),1.03,0.0053
O=C(NCc1ccc(F)cc1)[C@H]1C[C@H]2C(=O)NCC(=O)N2[C@H]1c1ccc(O)cc1,0.505,0.6,-0.0224,-0.162,-0.336,0.964,1.3,-0.428 (inactive),0.101,0.12
COCC(=C=CC[C@H](O)c1ccccc1OCCO)C[C@H](O)c1ccccn1,-0.109,-0.169,-0.128,0.4,-0.548,-0.409,0.0876,-0.996 (inactive),0.0547,-0.0994
